Among the data in PubChem BioAssay (EPA / NIEHS) are AC50 and outcome values, retold here.

Several values for one entry are separate records, joined by “and”; a condition that tells them apart may be missing. Equal entries are not always repeated. Some compounds were tested as several samples or in several runs, with calls that do not always agree. Activity calls are given as the source filed them. Rule for the calls: active = hit-call score of the fitted dose curve at least 0.9, where 1 is the maximum; inactive = score below 0.9.

Read-out in the test: Human Leukocyte Antigen - DR isotype (HLADR), HLA-DRA (gene 3122)
The test can be described thus: BSK_3C_HLADR: BioMAP Diversity Plus: 3C Assay for Human Leukocyte Antigen - DR isotype (HLADR) Biomarker Activity (AID 2283019). As to conditions: primary human endothelial cells (HUVEC); actives raise or lower the signal. Here is the method: BSK_3C is a cell-based, multiplexed-readout assay that uses umbilical vein endothelium, a human vascular primary cell, with measurements taken at 24 hours after chemical dosing in a 96-well plate.BSK_3C_HLADR is an assay component measured in the BSK_3C assay. It measures HLA-DR antibody related to regulation of gene expression using ELISA technology.Data from the assay component BSK_3C_HLADR was analyzed into 1 assay endpoint. This assay endpoint, BSK_3C_HLADR, was analyzed with bidirectional fitting relative to DMSO as the negative control and baseline of activity. Using a type of binding reporter, gain or loss-of-signal activity can be used to understand changes in the signaling as they relate to the gene HLA-DRA. Furthermore, this assay endpoint can be referred to as a primary readout, because this assay has produced multiple assay endpoints where this one serves a signaling function. To generalize the intended target to other relatable targets, this assay endpoint is annotated to the cell adhesion molecules intended target family, where the subfamily is MHC Class II.
The levels of cell surface (or secreted, indicated by the prefix "s") biomarker endpoints were measured by ELISA. Overt cytotoxicity to cells in confluent adherent cultures (all systems other than the BT system) was assessed by measuring total protein levels using sulforhodamine B (SRB) staining in parallel cultures at the time of biomarker measurements, indicated as SRB endpoints. For proliferation assays for adherent cell types, individual cell types are cultured at sub-confluence and relative cell numbers quantified by SRB staining at time points optimized for each system (48 h: 3C and CASM3C systems; 72 h: BT and HDF3CGF systems; 96 h: SAg system). SRB was performed by staining cells with 0.1% SRB after fixation with 10% TCA and reading wells at 560 nm.Viability and proliferation of PBMC (T cells) was quantified by Alamar Blue reduction for the SAg and BT systems. For PBMC viability (referred to as PBMC Cytotoxicity within the assay endpoint names), cells were plated (75,000/well in a 96-well plate) and then chemical samples added for 1 h before addition of activators, SEB and TSST-1 (20 ng/mL final concentration each). Cells were incubated for 90 h. Then, Alamar Blue (20 uL/well) (Invitrogen, Cat DAL1100) was added for 6 h, and the plates were read with a fluorescence microplate reader at 546/580 nm (excitation/emission). For PBMC proliferation, cells were plated and activated as above but incubated for only 16 h prior to addition of Alamar Blue. Plates were read after 6 h.
Turning to `OC(C(F)(F)F)(C(F)(F)F)C(O)(C(F)(F)F)C(F)(F)F`, the AC50 is 29.4 µM (active) and 26.4 µM (active).

Regarding `CN(C)c1ccc(C(c2ccccc2)c2ccc(N(C)C)cc2)cc1`, the AC50 is 9.37 µM (active).

Consider `CC(C)CC(=O)CC(C)CC(C)C` (stereo not drawn), for which the AC50 is 35.3 µM (active).

For the compound `Oc1cccc2ccccc12`, the AC50 was 10.5 µM (active).

Turning to `CCC(C)=NO`, the result was inactive.

Regarding `CC[N+](CC)(CC(=O)Nc1c(C)cccc1C)Cc1ccccc1` (tested in a mixture with another compound), the outcome was inactive.

Take `CCCCCCCCCCC1CO1` (stereo not drawn): the AC50 was 28.6 µM (active).

`CCCCCCCCCC/C=C/C1CC(=O)OC1=O` (stereo not drawn): the outcome was inactive.

Regarding `COc1ccc(C(=O)c2ccccc2O)c(O)c1`, the AC50 was 20 µM (active) and the outcome was inactive.

As for `CC(C)C1OCCN1CCOC(=O)NCCCCCCNC(=O)OCCN1CCOC1C(C)C` (stereo not drawn), the outcome was inactive.

For `O=C(C(=O)c1ccccc1)c1ccccc1`, the result was inactive.

With `CC[N+](CC)(CC(=O)Nc1c(C)cccc1C)Cc1ccccc1`, the result was inactive.

As for `CCCCCCCCCCCCCCCCCC[N+](C)(C)C`, the half-maximal activity concentration (AC50) was 1.27 µM (active).

Turning to `O=[N+]([O-])c1cc(S(=O)(=O)Nc2ccccc2)ccc1Nc1ccccc1`, the AC50 is 13.9 µM (active).

For the compound `COC(=O)/C=C\C(=O)OC`, the result was inactive.

For `CCCCCCC(O)CCCCCCCCCCC(=O)OC` (stereo not drawn), the result was inactive.

`Cc1cc(-n2nc3ccc(Cl)cc3n2)c(O)c(C(C)(C)C)c1`: the result was inactive.

For the compound `CN(C)CCC(c1ccc(Cl)cc1)c1ccccn1` (stereo not drawn), the result was inactive.

`Cc1cccnc1`: the result was inactive.

On to `C1CN(CCOCCN2CCOCC2)CCO1`, for which the outcome was inactive.

Turning to `CCCCC(CC)COC(=O)C=Cc1ccc(OC)cc1` (stereo not drawn), the AC50 was 30.4 µM (active) and 22.1 µM (active).

Turning to `COc1ccccc1Oc1c(NS(=O)(=O)c2ccc(C(C)(C)C)cc2)nc(-c2ncccn2)nc1OCCO`, the outcome was inactive.

`CCC[Si](OC(C)=O)(OC(C)=O)OC(C)=O`: the outcome was inactive.

For the compound `COc1cc(CNC(=O)CCCC/C=C/C(C)C)ccc1O`, the AC50 is 20 µM (active) and 9.23 µM (active).

`Cc1c(C(N)=O)cc([N+](=O)[O-])cc1[N+](=O)[O-]`: the result was inactive.

On to `Sc1nc2ccccc2s1`, for which the result was inactive.

For `CN(C)Cc1cc(C(C)(C)C)c(O)c(C(C)(C)C)c1`, the outcome was inactive.
